Consider two molecules from ChEMBL document CHEMBL2218924, “A broad activity screen in support of a chemogenomic map for kinase signalling research and drug discovery” (Biochem J, 2013).

The target of test [1] is Death-associated protein kinase 1 (Homo sapiens) (UniProt P53355). To be noted: at 10 µM.
Test [2] addresses Death-associated protein kinase 2 (Homo sapiens) (UniProt Q9UIK4). To be noted: at 1 µM.
Test [3] has as its target T1, Serine/threonine-protein kinase DCLK2 (Homo sapiens) (UniProt Q8N568).
T1 sequence (whole entry): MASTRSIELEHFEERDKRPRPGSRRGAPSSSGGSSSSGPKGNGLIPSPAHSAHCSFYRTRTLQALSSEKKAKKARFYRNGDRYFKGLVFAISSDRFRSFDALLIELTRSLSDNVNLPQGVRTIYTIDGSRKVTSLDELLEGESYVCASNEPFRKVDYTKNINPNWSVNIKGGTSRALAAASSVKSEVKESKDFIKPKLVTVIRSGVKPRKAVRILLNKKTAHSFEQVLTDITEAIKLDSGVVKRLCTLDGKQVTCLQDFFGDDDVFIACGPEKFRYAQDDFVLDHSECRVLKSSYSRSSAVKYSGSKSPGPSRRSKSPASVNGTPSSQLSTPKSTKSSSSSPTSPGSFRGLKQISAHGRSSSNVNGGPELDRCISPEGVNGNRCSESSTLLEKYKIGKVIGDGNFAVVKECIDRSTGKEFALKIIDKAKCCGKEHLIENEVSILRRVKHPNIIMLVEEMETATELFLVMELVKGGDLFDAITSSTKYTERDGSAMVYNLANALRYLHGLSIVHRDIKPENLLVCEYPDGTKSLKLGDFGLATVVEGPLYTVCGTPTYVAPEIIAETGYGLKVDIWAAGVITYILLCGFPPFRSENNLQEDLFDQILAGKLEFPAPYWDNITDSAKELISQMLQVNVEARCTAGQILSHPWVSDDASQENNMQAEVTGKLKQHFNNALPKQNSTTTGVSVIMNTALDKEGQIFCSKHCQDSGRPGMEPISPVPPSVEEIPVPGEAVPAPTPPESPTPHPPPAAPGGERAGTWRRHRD
To be noted: at 1 µM.

Test [4] deals with T1, Serine/threonine-protein kinase DCLK2 (Homo sapiens). The conditions noted are these: at 10 µM.
Test [5] addresses T2, Serine/threonine-protein kinase 17A (Homo sapiens) (UniProt Q9UEE5).
T2 sequence (whole entry): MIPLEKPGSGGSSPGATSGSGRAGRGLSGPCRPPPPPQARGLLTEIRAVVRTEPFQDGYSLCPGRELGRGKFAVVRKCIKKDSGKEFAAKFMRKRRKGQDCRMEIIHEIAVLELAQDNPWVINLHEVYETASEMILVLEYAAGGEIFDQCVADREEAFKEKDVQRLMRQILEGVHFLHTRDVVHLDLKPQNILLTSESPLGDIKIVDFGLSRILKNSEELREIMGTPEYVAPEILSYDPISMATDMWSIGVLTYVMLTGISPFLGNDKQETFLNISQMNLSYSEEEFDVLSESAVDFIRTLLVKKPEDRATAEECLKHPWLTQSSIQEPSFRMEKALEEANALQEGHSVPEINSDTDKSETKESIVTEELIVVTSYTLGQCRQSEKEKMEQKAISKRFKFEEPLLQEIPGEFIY
To be noted: at 1 µM.

Test [6] addresses T2, Serine/threonine-protein kinase 17A (Homo sapiens). The conditions noted are these: at 10 µM.
Test [7] concerns the target T3, Dual specificity tyrosine-phosphorylation-regulated kinase 2 (Homo sapiens) (UniProt Q92630).
T3 sequence (whole entry): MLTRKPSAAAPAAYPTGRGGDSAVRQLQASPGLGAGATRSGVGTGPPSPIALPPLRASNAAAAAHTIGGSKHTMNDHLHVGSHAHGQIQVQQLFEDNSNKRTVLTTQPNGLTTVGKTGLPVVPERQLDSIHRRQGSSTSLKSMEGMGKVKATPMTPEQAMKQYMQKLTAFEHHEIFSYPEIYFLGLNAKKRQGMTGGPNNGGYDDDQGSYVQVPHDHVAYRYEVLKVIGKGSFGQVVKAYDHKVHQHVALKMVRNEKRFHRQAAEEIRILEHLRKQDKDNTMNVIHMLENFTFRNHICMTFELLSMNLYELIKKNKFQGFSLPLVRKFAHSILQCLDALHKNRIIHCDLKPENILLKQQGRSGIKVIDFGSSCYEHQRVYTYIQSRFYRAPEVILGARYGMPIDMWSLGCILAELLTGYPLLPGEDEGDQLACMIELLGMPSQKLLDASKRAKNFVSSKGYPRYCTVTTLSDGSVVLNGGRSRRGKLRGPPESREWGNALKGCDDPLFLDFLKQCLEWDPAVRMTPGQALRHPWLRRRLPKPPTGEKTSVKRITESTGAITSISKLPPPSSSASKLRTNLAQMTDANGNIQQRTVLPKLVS
The conditions noted are these: at 1 µM.

Test [8] addresses T3, Dual specificity tyrosine-phosphorylation-regulated kinase 2 (Homo sapiens). To be noted: at 10 µM.
For test [9], the target named is Epidermal growth factor receptor (Homo sapiens) (UniProt P00533). To be noted: at 1 µM.
Sequence of Epidermal growth factor receptor (Homo sapiens) (P00533 whole entry): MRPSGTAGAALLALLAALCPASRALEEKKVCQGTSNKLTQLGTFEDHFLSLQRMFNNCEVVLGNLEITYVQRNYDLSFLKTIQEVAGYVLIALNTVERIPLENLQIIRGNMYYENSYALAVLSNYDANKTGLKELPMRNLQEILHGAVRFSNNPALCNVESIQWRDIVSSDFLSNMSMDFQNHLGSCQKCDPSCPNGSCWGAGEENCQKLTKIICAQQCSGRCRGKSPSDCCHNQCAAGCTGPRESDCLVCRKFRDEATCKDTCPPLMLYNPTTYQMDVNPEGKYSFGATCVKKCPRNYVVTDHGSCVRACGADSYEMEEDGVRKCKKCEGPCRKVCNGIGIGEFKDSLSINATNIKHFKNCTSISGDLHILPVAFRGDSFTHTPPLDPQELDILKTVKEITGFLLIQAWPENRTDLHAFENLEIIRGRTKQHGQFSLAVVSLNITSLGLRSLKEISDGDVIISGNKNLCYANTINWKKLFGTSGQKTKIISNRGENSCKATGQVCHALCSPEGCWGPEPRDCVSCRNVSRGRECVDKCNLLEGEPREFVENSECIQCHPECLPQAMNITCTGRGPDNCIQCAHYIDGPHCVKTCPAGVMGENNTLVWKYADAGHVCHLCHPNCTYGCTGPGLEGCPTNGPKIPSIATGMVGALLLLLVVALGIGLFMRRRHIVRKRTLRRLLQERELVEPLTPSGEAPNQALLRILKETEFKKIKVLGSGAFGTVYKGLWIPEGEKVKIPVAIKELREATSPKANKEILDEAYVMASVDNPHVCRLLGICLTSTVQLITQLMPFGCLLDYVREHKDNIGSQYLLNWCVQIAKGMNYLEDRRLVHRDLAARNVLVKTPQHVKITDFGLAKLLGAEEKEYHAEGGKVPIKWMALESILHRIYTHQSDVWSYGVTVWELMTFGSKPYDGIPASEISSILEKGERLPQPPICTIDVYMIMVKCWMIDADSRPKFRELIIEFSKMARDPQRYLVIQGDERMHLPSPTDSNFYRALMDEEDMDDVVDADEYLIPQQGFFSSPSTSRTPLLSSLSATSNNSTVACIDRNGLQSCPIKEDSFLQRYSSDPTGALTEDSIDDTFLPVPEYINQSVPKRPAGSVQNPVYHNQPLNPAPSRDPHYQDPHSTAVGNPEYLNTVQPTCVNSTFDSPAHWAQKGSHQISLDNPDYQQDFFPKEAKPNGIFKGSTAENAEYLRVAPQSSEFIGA
For test [10] the target is unchanged. To be noted: at 10 µM.
Test [11] addresses T4, Ephrin type-A receptor 1 (Homo sapiens) (UniProt P21709).
T4 sequence (whole entry): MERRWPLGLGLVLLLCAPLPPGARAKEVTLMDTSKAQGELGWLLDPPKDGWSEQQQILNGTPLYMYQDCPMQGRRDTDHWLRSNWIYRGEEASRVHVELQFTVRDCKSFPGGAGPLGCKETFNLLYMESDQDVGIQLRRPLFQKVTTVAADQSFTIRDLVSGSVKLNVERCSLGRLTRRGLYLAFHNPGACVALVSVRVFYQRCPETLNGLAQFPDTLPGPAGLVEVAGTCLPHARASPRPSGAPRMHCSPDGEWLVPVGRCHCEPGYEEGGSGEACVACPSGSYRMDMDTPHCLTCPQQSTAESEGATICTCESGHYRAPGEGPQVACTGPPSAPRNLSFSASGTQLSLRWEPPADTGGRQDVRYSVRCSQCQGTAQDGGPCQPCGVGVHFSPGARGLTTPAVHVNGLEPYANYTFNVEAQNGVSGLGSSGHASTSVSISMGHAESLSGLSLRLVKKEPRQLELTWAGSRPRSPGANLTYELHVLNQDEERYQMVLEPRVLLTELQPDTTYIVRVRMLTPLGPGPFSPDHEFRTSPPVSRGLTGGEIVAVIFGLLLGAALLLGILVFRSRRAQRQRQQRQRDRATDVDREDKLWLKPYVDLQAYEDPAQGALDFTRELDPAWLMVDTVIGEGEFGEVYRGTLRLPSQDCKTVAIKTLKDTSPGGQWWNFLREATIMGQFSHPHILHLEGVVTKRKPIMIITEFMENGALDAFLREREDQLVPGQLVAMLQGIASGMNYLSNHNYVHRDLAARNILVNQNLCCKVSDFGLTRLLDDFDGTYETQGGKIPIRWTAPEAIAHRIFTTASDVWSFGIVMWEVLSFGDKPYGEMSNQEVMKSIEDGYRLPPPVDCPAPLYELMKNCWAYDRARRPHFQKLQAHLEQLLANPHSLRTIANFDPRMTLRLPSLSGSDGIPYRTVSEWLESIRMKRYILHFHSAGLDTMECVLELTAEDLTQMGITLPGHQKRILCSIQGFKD
To be noted: at 1 µM.

The target in test [12] is Death-associated protein kinase 2 (Homo sapiens) (UniProt Q9UIK4). The conditions noted are these: at 10 µM.
Sequence of Death-associated protein kinase 2 (Homo sapiens) (Q9UIK4 whole entry, looked up, the tested form may be a part): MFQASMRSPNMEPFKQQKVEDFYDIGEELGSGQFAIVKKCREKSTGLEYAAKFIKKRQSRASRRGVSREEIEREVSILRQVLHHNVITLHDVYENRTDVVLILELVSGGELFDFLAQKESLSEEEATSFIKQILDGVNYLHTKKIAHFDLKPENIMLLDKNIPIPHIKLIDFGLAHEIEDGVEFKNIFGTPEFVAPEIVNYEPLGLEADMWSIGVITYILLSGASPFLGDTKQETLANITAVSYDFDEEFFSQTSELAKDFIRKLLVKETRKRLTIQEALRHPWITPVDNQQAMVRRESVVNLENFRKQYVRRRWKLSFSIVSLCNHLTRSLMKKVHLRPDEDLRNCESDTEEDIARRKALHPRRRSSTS
Test [13] deals with T5, Discoidin domain-containing receptor 2 (Homo sapiens) (UniProt Q16832).
T5 sequence (whole entry): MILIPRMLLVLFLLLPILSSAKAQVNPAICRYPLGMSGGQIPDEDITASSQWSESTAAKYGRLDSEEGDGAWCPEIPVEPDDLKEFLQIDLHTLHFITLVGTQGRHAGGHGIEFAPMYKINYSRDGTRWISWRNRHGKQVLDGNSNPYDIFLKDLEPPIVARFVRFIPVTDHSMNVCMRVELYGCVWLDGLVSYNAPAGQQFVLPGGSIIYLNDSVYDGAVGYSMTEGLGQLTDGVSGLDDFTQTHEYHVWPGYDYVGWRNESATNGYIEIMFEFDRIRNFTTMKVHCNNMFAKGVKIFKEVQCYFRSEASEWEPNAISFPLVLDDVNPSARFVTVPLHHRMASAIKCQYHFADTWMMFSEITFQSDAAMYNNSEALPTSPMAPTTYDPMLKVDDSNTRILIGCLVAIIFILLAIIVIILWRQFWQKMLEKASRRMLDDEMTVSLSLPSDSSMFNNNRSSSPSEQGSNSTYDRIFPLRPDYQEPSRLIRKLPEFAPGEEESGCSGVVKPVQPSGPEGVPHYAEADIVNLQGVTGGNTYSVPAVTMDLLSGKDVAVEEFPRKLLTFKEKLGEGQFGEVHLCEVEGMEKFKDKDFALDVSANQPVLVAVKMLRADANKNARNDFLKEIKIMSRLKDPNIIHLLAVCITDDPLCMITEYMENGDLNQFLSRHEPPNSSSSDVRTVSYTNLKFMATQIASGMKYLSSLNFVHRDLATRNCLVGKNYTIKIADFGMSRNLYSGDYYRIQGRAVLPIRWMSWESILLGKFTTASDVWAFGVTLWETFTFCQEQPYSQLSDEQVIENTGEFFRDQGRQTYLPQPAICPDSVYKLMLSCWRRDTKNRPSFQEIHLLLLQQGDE
To be noted: at 1 µM.

The target in test [14] is T5, Discoidin domain-containing receptor 2 (Homo sapiens). The conditions noted are these: at 10 µM.
Test [15] concerns the target T4, Ephrin type-A receptor 1 (Homo sapiens). To be noted: at 10 µM.
The target of test [16] is Ephrin type-A receptor 2 (Homo sapiens) (UniProt P29317). To be noted: at 10 µM.
Sequence of Ephrin type-A receptor 2 (Homo sapiens) (P29317 whole entry): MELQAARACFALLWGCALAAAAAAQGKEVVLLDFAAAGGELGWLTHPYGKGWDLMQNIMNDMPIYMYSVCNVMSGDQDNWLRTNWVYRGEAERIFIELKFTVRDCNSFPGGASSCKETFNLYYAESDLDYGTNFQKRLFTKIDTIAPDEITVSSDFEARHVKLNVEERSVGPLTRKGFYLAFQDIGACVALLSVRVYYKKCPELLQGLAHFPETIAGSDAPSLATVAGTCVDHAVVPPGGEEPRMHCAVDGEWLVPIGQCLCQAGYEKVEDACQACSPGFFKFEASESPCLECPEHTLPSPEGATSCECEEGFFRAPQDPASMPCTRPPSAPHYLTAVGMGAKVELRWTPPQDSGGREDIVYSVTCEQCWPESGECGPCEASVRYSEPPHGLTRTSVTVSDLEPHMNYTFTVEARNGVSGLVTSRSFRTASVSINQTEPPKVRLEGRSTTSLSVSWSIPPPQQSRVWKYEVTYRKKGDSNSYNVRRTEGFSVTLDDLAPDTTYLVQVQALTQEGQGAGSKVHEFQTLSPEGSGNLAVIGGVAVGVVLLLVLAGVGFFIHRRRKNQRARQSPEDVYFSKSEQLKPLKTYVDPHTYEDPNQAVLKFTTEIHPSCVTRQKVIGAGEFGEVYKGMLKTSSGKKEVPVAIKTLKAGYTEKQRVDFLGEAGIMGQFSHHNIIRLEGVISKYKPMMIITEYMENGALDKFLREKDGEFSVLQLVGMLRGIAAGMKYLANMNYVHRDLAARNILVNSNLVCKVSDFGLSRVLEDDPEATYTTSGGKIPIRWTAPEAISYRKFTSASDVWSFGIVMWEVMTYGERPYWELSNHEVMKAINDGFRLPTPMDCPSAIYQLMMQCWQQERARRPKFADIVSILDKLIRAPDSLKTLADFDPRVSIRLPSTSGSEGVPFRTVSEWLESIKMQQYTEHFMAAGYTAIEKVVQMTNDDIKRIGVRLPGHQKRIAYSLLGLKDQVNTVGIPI
The target in test [17] is T6, Ephrin type-A receptor 3 (Homo sapiens) (UniProt P29320).
T6 sequence (whole entry): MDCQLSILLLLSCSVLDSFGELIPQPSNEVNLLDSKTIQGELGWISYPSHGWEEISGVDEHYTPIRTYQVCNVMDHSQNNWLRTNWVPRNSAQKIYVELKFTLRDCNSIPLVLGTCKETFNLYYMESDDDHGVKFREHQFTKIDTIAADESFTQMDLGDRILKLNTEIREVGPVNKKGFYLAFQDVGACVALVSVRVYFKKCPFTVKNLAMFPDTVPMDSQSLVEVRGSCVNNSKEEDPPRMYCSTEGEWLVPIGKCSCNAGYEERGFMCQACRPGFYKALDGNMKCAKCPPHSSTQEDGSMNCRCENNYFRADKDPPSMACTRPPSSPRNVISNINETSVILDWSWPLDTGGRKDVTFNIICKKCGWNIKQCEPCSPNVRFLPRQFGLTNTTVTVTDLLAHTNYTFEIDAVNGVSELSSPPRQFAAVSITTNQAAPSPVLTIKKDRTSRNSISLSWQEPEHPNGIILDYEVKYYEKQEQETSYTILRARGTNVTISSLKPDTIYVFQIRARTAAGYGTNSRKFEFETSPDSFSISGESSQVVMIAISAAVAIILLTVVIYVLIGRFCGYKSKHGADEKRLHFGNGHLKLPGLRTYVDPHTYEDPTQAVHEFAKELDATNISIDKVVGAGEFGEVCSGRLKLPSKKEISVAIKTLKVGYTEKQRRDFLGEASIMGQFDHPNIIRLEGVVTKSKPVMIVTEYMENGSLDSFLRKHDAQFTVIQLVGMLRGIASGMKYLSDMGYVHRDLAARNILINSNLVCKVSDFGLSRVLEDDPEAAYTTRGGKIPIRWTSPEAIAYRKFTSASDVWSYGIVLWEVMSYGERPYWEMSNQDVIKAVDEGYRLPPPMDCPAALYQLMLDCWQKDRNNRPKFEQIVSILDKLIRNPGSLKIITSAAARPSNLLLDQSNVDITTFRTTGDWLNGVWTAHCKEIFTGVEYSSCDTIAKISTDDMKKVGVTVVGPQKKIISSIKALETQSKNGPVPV
To be noted: at 1 µM.

Sequence of Death-associated protein kinase 1 (Homo sapiens) (P53355 whole entry, looked up): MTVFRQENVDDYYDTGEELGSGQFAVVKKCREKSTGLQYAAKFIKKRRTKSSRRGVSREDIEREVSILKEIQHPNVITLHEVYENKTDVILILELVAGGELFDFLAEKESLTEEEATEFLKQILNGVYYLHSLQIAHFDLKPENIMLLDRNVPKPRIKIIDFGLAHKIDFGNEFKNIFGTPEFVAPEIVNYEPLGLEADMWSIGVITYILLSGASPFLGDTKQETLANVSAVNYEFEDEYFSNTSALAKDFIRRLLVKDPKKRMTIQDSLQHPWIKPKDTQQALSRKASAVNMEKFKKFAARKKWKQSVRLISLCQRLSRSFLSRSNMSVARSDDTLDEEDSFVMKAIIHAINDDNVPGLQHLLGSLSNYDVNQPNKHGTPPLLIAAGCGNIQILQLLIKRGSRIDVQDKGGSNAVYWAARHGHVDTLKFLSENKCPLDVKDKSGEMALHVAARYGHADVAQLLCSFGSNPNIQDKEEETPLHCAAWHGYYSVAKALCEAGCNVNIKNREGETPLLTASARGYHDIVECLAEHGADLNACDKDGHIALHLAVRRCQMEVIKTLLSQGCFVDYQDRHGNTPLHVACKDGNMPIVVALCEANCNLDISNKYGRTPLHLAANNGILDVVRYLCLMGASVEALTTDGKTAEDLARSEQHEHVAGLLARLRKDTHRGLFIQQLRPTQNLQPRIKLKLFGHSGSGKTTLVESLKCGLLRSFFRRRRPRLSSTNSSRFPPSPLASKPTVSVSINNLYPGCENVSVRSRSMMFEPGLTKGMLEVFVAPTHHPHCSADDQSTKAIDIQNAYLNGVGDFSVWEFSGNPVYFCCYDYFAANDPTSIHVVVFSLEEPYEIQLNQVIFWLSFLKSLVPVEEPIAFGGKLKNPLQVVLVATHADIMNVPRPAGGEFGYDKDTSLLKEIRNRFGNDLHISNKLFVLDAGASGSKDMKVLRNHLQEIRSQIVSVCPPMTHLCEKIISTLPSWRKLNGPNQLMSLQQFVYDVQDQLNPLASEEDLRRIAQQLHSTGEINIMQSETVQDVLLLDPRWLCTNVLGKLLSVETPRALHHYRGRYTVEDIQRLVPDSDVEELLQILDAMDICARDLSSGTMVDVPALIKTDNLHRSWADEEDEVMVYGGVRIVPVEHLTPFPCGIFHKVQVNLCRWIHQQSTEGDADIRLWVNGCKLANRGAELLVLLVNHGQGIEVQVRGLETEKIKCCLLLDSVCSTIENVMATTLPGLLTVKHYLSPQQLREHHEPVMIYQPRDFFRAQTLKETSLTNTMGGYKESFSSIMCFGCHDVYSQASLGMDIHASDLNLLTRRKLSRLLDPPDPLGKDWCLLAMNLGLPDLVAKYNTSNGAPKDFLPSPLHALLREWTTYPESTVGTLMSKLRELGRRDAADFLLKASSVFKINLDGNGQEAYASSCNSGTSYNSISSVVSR

As usually defined, the residual activity is the signal under treatment as a percentage of the control signal. On to `Oc1cccc(-c2nc(N3CCOCC3)c3oc4ncccc4c3n2)c1`, for which the residual activity in [1] worked out at 76%; in test [2], 93%; in test [3], 94%; in [4], 65%; in [5] it was 116%; in test [6], 86%. Also, the residual activity in test [7] came out at 94%; in [8], 98%; in test [9] it was 119%; in test [10], 119%; in test [11] it was 91%.

Turning to `O=c1cc(N2CCOCC2)oc2c1ccc1ccccc12`, the residual activity came to 84% in [1]; 92% in [2]; 80% in test [12]; 83% in test [3]; 87% in [4]; 106% in test [13]. Further, the residual activity in [14] worked out at 105%; in test [5], 92%; in test [6] it was 71%; in test [7], 97%; in test [8] it was 65%; in test [11], 91%. The residual activity in test [15] stood at 87%; in test [16] it was 95%; in test [17], 92%.
